This is part of a sample that, as a whole, favours compounds with a hit. Of some 83,000 tested, about 20% had one in any assay.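 Method: cells in 96-well plates; compound added at one concentration; 48 h incubation; percent growth measured; values under 10 scored active.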 Unmarked numbers belong to inactive results. The source made the active and inactive calls.

Holding throughout (experiment): NCI-60 one-dose screen, 48 h (100 = growth as untreated, 0 = no growth, -100 = all killed)
Common to all, as to conditions: 10 µM unless noted

The test system of assay [1] is BT-549 breast.
The subject of assay [2] is MDA-MB-435 melanoma.
Assay [3] concerns SW-620 colon.
For assay [4], the system named is MCF7 breast.
In assay [5] the test system is HCT-116 colon.
The test system of assay [6] is HCC-2998 colon.
In assay [7] the test system is KM12 colon.

In the case of `Fc1ccc(-c2nc(C(Cl)Cl)nc3cc(-c4ccccc4)nn23)cc1`, the growth in assay [1] was 52.3%; in assay [2], 3.93% (active); in assay [3], -35.7% (active); in assay [4], 21.5%; in assay [5] it was 5.36% (active); in assay [6], -34.7% (active). For the same molecule, the growth in assay [7] was -12% (active).
As for `CC(C)(C)Nc1nc2c(OCCc3ccccc3)cccn2c1-c1ccccc1Cl`, the growth is 24% in assay [1]; 7.76% (active) in assay [2]; 11.5% in assay [3]; -10.6% (active) in assay [4]; 2.39% (active) in assay [5]; -0.61% (active) in assay [6]. Besides, in assay [7], the growth is 4.49% (active).
On to `OC1CCc2c(-c3ccc4ncnc(N5CCc6cc(F)c(Cl)cc65)c4c3)cncc21` (stereo not drawn), for which the growth in assay [1] was 46.5%; in assay [2], 62.7%; in assay [3] it was 85.1%; in assay [4] it was 23.4%; in assay [5], 66.9%; in assay [6], 72.1%. Further, the growth in assay [7] was 66.2%.
`CC(C)(C)Nc1nc2c(OCCc3ccccc3)cccn2c1-c1ccc(Cl)cc1`: the growth in assay [1] was 47.7%; in assay [2], 19.2%; in assay [3], 41%; in assay [4], 0.0476% (active); in assay [5] it was 8.63% (active); in assay [6], 24.7%. Besides, in assay [7], the growth was 32.7%.
As to `N#Cc1c(-c2ccc(Cl)cc2)nc(SCc2ccc(F)cc2)nc1N1CCNCC1`, the growth in assay [1] was 101%; in assay [2], 69.3%; in assay [3], -80.2% (active); in assay [4], -19.3% (active); in assay [5], -93.8% (active); in assay [6] it was -31.8% (active). Moreover, the growth in assay [7] was 33.6%.
Regarding `NS(=O)(=O)c1ccc(Nc2nc(Nc3ccccc3)nc(-n3nc(-c4ccccc4)cc3-c3ccccc3)n2)cc1`, the growth in assay [1] was 52.7%; in assay [2] it was 26.9%; in assay [3], 38.2%; in assay [4] it was 6.85% (active); in assay [5], 10.5%; in assay [6], 43.1%. In addition, the growth in assay [7] was 9.22% (active).
Take `COC(=O)c1ccc(NC(=S)N2CCc3ccc([N+](=O)[O-])cc3C2)cc1O`: the growth in assay [1] is 101%; in assay [2], 111%; in assay [3], 110%; in assay [4], 92.7%; in assay [5] it was 117%; in assay [6], 110%. Moreover, the growth in assay [7] was 103%.
Take `Cc1c(Nc2nnc(SCC(=O)Nc3sc4c(c3C#N)CCCC4)s2)c(=O)n(-c2ccccc2)n1C`: the growth was 113% in assay [1]; 104% in assay [2]; 103% in assay [3]; 93.5% in assay [4]; 102% in assay [5]; 115% in assay [6]. The growth in assay [7] is 98%.
In the case of `Cn1cc(-c2cc(N)n3nc(-c4cn(C)c5ccc(Br)cc45)cc3n2)c2cc(Br)ccc21`, the growth in assay [1] is 105%; in assay [2] it was 30.8%; in assay [3], 1.21% (active); in assay [4] it was 1.35% (active); in assay [5] it was 57%; in assay [6], 82.5%. Further, in assay [7], the growth is 64.8%.
On to `Nc1ncc(-c2ccc3ncnc(N4CCc5cc(F)c(Cl)cc54)c3c2)cc1CO`, for which the growth was -31.1% (active) in assay [1]; -34.4% (active) in assay [2]; 11.1% in assay [3]; 4.61% (active) in assay [4]; 6.3% (active) in assay [5]; 8.47% (active) in assay [6]. Besides, the growth in assay [7] was 0.831% (active).
With `COc1ccc(C(=O)/C=C/c2ccc(OCc3ccc(Cl)cc3)c(OC)c2)cc1OC`, the growth in assay [1] is 62.1%; in assay [2], 79.4%; in assay [3] it was 43.1%; in assay [4], 20.4%; in assay [5], 20.8%; in assay [6], 84.3%. Moreover, the growth in assay [7] is 54.9%.
In the case of `N#Cc1ccc(/C=N/NC(=O)c2[nH]c3ccc(Br)cc3c2-c2ccccc2)s1`, the growth in assay [1] was -11.4% (active); in assay [2] it was 1.78% (active); in assay [3] it was 22.9%; in assay [4], 5.58% (active); in assay [5], -18.9% (active); in assay [6] it was 21.8%. Also, the growth in assay [7] was 11%.
As to `CN1CCN(Cc2ccc(NC(=O)c3cncc(C#Cc4cnc5[nH]ncc5c4)c3)cc2C(F)(F)F)CC1`, the growth in assay [1] was 73.3%; in assay [2], 8.99% (active); in assay [3], 11.5%; in assay [4], 52.6%; in assay [5], 12.4%; in assay [6] it was 45.7%. In addition, in assay [7], the growth is 6.81% (active).
Regarding `Clc1ccc(Cc2nnc3sc(-c4cccnc4)nn23)cc1`, the growth is 95.5% in assay [1]; 101% in assay [2]; 99.1% in assay [3]; 88.7% in assay [4]; 101% in assay [5]; 105% in assay [6]. For the same molecule, in assay [7], the growth was 99.7%.
In the case of `COc1ccc(/C=N/NC(=O)c2[nH]c3ccc(Br)cc3c2-c2ccccc2)s1`, the growth in assay [1] is -15.9% (active); in assay [2], -21.4% (active); in assay [3] it was 18.2%; in assay [4] it was 6.97% (active); in assay [5], -19.9% (active); in assay [6] it was 26.8%. Also, the growth in assay [7] was 3.72% (active).
Consider `Cc1cccc(/C=C/c2nn3c(-c4ccco4)nnc3s2)c1`, for which the growth in assay [1] is 90.8%; in assay [2], 95.8%; in assay [3] it was 101%; in assay [4], 78.5%; in assay [5], 106%; in assay [6] it was 95%. The growth in assay [7] is 105%.
For the molecule `Cn1ccnc1C(=O)/C=C/c1ccc(NC(=O)Nc2ccc(F)cc2)cc1`, the growth in assay [1] is 30.1%; in assay [2], 35.4%; in assay [3] it was 42.1%; in assay [4], 10.3%; in assay [5], 17.1%; in assay [6], 29.8%. The growth in assay [7] was 36.5%.
As to `COc1cccc(OC)c1-c1nnn(C)c1C(=S)N1CCN(c2ccc([N+](=O)[O-])cc2Cl)CC1`, the growth in assay [1] is 91.7%; in assay [2] it was 102%; in assay [3], 101%; in assay [4], 85.7%; in assay [5], 88.2%; in assay [6] it was 96.7%. The growth in assay [7] is 108%.
Take `Clc1ccc2c(NCCCN3CCOCC3)c3oc4ccc(Cl)cc4c3nc2c1`: the growth is 81.3% in assay [1]; 69.6% in assay [2]; 27.5% in assay [3]; 22.2% in assay [4]; 23.4% in assay [5]; 10% in assay [6]. The growth in assay [7] is 48.4%.
For `COC(=O)C1CCCN(S(=O)(=O)/N=C2\NC(=O)NC2=C(Cl)Cl)C1` (stereo not drawn), the growth in assay [1] was 118%; in assay [2] it was 111%; in assay [3], 85.8%; in assay [4] it was 20.4%; in assay [5] it was 97.8%; in assay [6], 111%. Also, in assay [7], the growth was 4.95% (active).
As for `C#Cc1nc(C2=C(C)C(=N\O)/C(=N/O)C2)cs1`, the growth was 105% in assay [1]; 93.7% in assay [2]; 109% in assay [3]; 72.5% in assay [4]; 87.3% in assay [5]; 113% in assay [6]. The growth in assay [7] was 67.1%.
On to `CN1C(=S)N(C)C2C1NN=C1SC(c3ccccc3)=CC(=O)N12` (stereo not drawn), for which the growth in assay [1] is 98.1%; in assay [2], 74.2%; in assay [3] it was 105%; in assay [4] it was 96.1%; in assay [5], 98.8%; in assay [6], 106%. Also, the growth in assay [7] is 98.3%.
On to `CCN1CCN(/C(=N\c2sc(-c3ccccc3)nc2-c2ccccc2)c2ccccc2)CC1`, for which the growth in assay [1] is 90.9%; in assay [2] it was 88%; in assay [3], 84.9%; in assay [4] it was 67.3%; in assay [5], 62.4%; in assay [6] it was 77.1%. In assay [7], the growth is 59.8%.
For the molecule `CCN1CCN(S(=O)(=O)c2oc(-c3ccc(Cl)cc3)nc2C#N)CC1`, the growth in assay [1] was 93.6%; in assay [2], 62.6%; in assay [3], -23.6% (active); in assay [4], 31.3%; in assay [5], 11.6%; in assay [6], 115%. Moreover, the growth in assay [7] is 91.7%.
For the molecule `O=C(CN1CCOCC1)NNc1ncnc2ccccc12`, the growth in assay [1] was 100%; in assay [2] it was 91.7%; in assay [3], -26% (active); in assay [4], 64.6%; in assay [5], 81.7%; in assay [6], 114%. In addition, the growth in assay [7] was 97.1%.
On to `Cc1[nH]nc2ncc(C#Cc3cncc(C(=O)Nc4ccc(CN5CCN(C)CC5)c(C(F)(F)F)c4)c3)cc12`, for which the growth was 64.5% in assay [1]; 13.1% in assay [2]; 4.05% (active) in assay [3]; 43.8% in assay [4]; 8.54% (active) in assay [5]; 44.4% in assay [6]. Besides, the growth in assay [7] is 8.98% (active).
On to `CCCC(=O)NC(c1cccnc1)c1cc(C)c2cccnc2c1O` (stereo not drawn), for which the growth in assay [1] is 69.5%; in assay [2], 59.7%; in assay [3], 33.4%; in assay [4] it was 10.6%; in assay [5] it was 8.73% (active); in assay [6] it was 64.1%. Also, the growth in assay [7] is 38.4%.
For `COc1cc(/C=C/C(=O)c2ccc(C(F)(F)F)cc2)ccc1Oc1nc(NCCO)nc(N2CCOCC2)n1`, the growth in assay [1] was 92.9%; in assay [2], 78.9%; in assay [3], -3.75% (active); in assay [4] it was 17%; in assay [5], -18.5% (active); in assay [6], 104%. The growth in assay [7] was 62.4%.
For the molecule `CCOC(=O)c1c(Nc2ccccc2)nn2c(N)c(C#N)c(-c3ccc(OC)cc3)nc12`, the growth in assay [1] was 52.6%; in assay [2] it was 79%; in assay [3], 94.7%; in assay [4], 70.3%; in assay [5], 77.8%; in assay [6], 92.5%. The growth in assay [7] is 83%.
Regarding `COc1cc(/C=C/C(=O)c2ccc(Cl)cc2)ccc1Oc1nc(NCCO)nc(N2CCOCC2)n1`, the growth in assay [1] was 100%; in assay [2] it was 109%; in assay [3], 72.4%; in assay [4] it was 67%; in assay [5] it was 93.1%; in assay [6], 100%. For the same molecule, the growth in assay [7] was 106%.
For the molecule `O=C(CCN1C(=O)/C(=C/c2ccccc2)SC1=S)N1CCOCC1`, the growth in assay [1] is 104%; in assay [2], 81.9%; in assay [3], 79%; in assay [4], 40.9%; in assay [5], 89.6%; in assay [6], 112%. Also, the growth in assay [7] was 84.3%.
With `C#Cc1nc(C2=C(C)C(OC(C)=O)/C(=N/OC(C)=O)C2)cs1` (stereo not drawn), the growth is -74.3% (active) in assay [1]; 88.9% in assay [2]; 8.98% (active) in assay [3]; 25.9% in assay [4]; 19.9% in assay [5]; 105% in assay [6]. Moreover, in assay [7], the growth was -19.7% (active).
Regarding `CC(=O)Nc1cc(F)cc(-c2ccc3[nH]cc(-c4ccccc4)c3n2)c1`, the growth in assay [1] was 73.1%; in assay [2], 9.43% (active); in assay [3], -56.2% (active); in assay [4], 1.97% (active); in assay [5] it was 11.9%; in assay [6], -19% (active). Also, the growth in assay [7] was -41% (active).
Consider `COc1ccc(C(=O)/C=C/c2ccc(Oc3nc(NCCO)nc(N4CCOCC4)n3)c(OC)c2)cc1`, for which the growth in assay [1] was 90.9%; in assay [2], 44.5%; in assay [3], 0.395% (active); in assay [4], 12.7%; in assay [5] it was 10.6%; in assay [6], 99.8%. In addition, the growth in assay [7] was 28.9%.
